# An excerpt weighted towards active compounds, which were near 27% of everything screened.
# CYP2C9 inh – blockers of cytochrome P450 2C9 activity – biochemical, luminescence, ADME assay, primary screen; P11712; CYP2C9 Supersomes, luciferin-H conversion; inhibition, % at 5 µM; 20% of 96,000 active;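 active = blocking of liver enzyme CYP2C9 beyond about 50% at 5 µM, limit read from the data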
# CYP2C19 activ – human CYP2C19 activators, primary screen, biochemical, luminescence; Cytochrome P450 2C19 (Homo sapiens), P33261; recombinant CYP2C19, luciferin-H EGE luminescence; active compounds read high; 0 = fully inhibited enzyme, 1 = untreated enzyme; activation factor at 5 µM; 96,000 tested, under 10 active;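 active = activation factor of at least 2 at 5 µM in the primary screen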;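 note: 0 = wells with 2.5 mM tranylcypromine and 1 = vehicle-only wells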
# CYP2C9 activ – human CYP2C9 activators, primary screen, biochemical, luminescence; 1.4% of 96,000 active; Cytochrome P450 2C9 (Homo sapiens), P11712; recombinant CYP2C9, luciferin-H conversion; active compounds read high; factor 1 = untreated enzyme, 0 = blocked; activation factor at 5 µM;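 active = activation factor of 2 or more for CYP2C9 at a 5 µM dose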;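 note: 0 = sulfaphenazole-blocked wells and 1 = vehicle-only wells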
# sEH inhibitor – soluble epoxide hydrolase inhibitors, primary screen, biochemical, human sEH; Bifunctional epoxide hydrolase 2 (Homo sapiens), P34913; recombinant human sEH enzymatic activity assay; inhibition, % at 2 µM; 0.34% of 91,000 active; AID 707, 2007; in the data active = inhibition above about 80%
# Target sequence (P34913 whole entry, looked up): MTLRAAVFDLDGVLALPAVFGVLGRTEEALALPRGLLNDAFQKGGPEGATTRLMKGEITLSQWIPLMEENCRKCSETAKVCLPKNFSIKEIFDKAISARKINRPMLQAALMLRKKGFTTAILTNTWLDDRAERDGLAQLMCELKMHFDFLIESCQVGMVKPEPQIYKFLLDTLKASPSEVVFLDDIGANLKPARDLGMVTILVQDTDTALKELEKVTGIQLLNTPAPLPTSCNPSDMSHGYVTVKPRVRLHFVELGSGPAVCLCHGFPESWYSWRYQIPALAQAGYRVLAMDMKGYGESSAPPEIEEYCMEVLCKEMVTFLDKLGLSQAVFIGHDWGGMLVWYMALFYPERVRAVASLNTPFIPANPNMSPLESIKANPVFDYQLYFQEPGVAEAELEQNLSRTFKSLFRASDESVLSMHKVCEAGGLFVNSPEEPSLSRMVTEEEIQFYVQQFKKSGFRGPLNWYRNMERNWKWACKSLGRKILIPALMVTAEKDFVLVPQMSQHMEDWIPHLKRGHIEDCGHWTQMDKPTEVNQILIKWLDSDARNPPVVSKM
# CYP2C19 inh – blockers of cytochrome P450 2C19 activity – biochemical, luminescence, ADME assay, primary screen; inhibition, % at 5 µM; P33261; CYP2C19 Supersomes, luciferin-H EGE luminescence, 30 min; 21% of 96,000 active;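 active = CYP2C19 inhibition above a set limit at 5 µM in the primary screen, cut at about 50% in these data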;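 note: plate controls were negative control wells for no effect and 2.5 mM tranylcypromine positive control for full effect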
# sEH act – soluble epoxide hydrolase activators, primary screen, biochemical, human sEH | Bifunctional epoxide hydrolase 2 (Homo sapiens), P34913 | purified human sEH enzymatic activity, activator screen | 0.04% of 91,000 active | activation, % at 2 µM; in the data active = activation above about 37%
# * marks the source's active call; other numbers are inactive results; nt = no result given.
SMILES,CYP2C9 inh,CYP2C19 activ,CYP2C9 activ,sEH inhibitor,CYP2C19 inh,sEH act
O=C(OCc1ccccc1)c1cn(-c2ccccc2)nc1-c1ccncc1,42,0.5,0.6,-5,52*,7
CC1(C)CC(=O)CC(=Nc2ccc3[nH]c(=O)[nH]c3c2)C1,3,1,1,nt,1,nt
CCOC(=O)C1CCN(c2c(N3CCN(c4ccccc4OC)CC3)c(=O)c2=O)CC1,7,1,0.9,nt,-3,nt
Cn1nc(C(F)(F)F)c(C#N)c1N1CCN(c2ccccc2F)CC1,21,1.1,0.8,9,-9,-7
Cc1nc(NC2=NCN(Cc3cccnc3)CN2)nc2c(C)cccc12,-15,1.1,1.2,nt,-11,nt
Cc1cc(C)c(C(=O)C2OC(=O)C(C)(C)C(=O)C2(C)C)c(C)c1 (centres undefined),90*,0.1,0.1,3,92*,-2
Cn1c2c(c(=O)n(C)c1=O)C(c1cccc(Br)c1)C1C(=O)c3ccccc3C1=N2 (centres undefined),nt,nt,nt,-7,nt,6
COc1ccc(C(C)=O)cc1CSc1nc2ccccc2o1,56*,0.6,0.4,12,41,-12
O=C(CN(Cc1ccco1)C(=O)CNS(=O)(=O)c1ccc(Cl)cc1)NCc1ccc(F)cc1,nt,nt,nt,8,nt,-8
O=C1c2oc3ccccc3c(=O)c2C(c2cccnc2)N1CCCN1CCOCC1 (centres undefined),-4,1,1,-21,-5,22
COc1cc(NC(=O)c2cc(-n3cnnc3)ccc2Cl)cc(OC)c1,7,0.9,0.9,11,11,-6
O=C(CN1CCCc2ccccc21)NCc1ccc2c(c1)OCO2,30,0,0.7,nt,99*,nt
COc1cc(OC)cc(OCC(O)Cn2ccnc2)c1 (centres undefined),91*,0,0.1,nt,98*,nt
Cc1cc(Cl)ccc1OCc1n[nH]c(=S)n1C1CCCCC1,96*,0.2,0,38,81*,-36
CC(C)(C)c1ccc(C(=O)Nc2cnccn2)cc1,24,0.9,0.8,-3,12,4
Cc1cccc(NC(=O)C2(c3ccccc3)CC2(Cl)Cl)c1 (centres undefined),52*,0.4,0.5,1,61*,0
Cc1cc(N2CCOCC2)nc(SCC(=O)c2ccc(Cl)cc2)n1,23,0.2,0.8,-4,80*,5
COc1ccccc1N1CCN(C(=O)CSc2nc3ccccc3c(=O)n2CC2CCCO2)CC1 (centres undefined),66*,0.8,0.3,-5,22,6
CCCOc1ccccc1Cn1c(=O)oc2ccc(C)cc21,84*,0,0.2,9,96*,-7
CSc1ccccc1NC(=O)CN(c1cc(C)cc(C)c1)S(C)(=O)=O,71*,0.4,0.3,-5,58*,6
CCOC(=O)c1nnc(-c2ccccc2)o1,-6,1.1,1.1,2,-5,-6
O=C(NCc1cccnc1)C1c2ccccc2C(=O)N1Cc1ccccc1 (centres undefined),22,0.4,0.8,14,63*,-14
CCOC(=O)c1cnn(CCOC(=O)Cc2cccs2)c1NC(=O)Cc1cccs1,89*,0.1,0.1,6,88*,-5
C/C(CC(=O)Nc1ccc(OCc2ccccc2)cc1)=N\NC(=O)C(=O)Nc1ccccc1C,20,1.1,0.8,2,-11,0
CONC(=O)C1CCN(C(=O)OCc2ccccc2)CC1,-27,0.8,1.3,27,22,-26
SMILES,CYP2C9 inh,CYP2C19 activ,CYP2C9 activ,sEH inhibitor,CYP2C19 inh,sEH act
Cc1cc(NC(=O)Nc2cc(C)nn2-c2ccccc2)n(-c2ccccc2)n1,1,0.9,1,0,14,1
Cn1c(=O)[nH]c(=O)c2c1nc(SCCN1CCOCC1)n2CCCc1ccccc1,67*,0.8,0.3,1,23,1
CC1Cc2ccccc2N1C(=O)CSc1nnc(CSc2ncccn2)n1C (centres undefined),16,0.7,0.8,nt,26,nt
CCOc1ccc(-c2onc(C(F)(F)F)c2-c2cscn2)c(O)c1,-78,0.7,1.8,7,26,-5
COc1ccc(C2CC(=O)c3cnc(N4CCN(Cc5ccccc5)CC4)nc3C2)cc1 (centres undefined),94*,0.2,0.1,6,80*,-7
CCn1nc(C)c(NS(=O)(=O)c2ccccc2)c1C,11,0.2,0.9,7,85*,-9
COc1ccc(-c2nnc(SCC(=O)NC(C)c3ccccc3)o2)cc1OC (centres undefined),-10,0.4,1.1,-2,62*,-1
O=C(Nc1ccc2c(c1)OCO2)C(c1ccc(Cl)cc1)N1CCC2(CC1)OCCO2 (centres undefined),45,0.5,0.5,-4,52*,5
Cc1ccc(CSCCNC(=O)CSCc2ccc([N+](=O)[O-])cc2)cc1,75*,0.4,0.3,7,58*,-6
CCCC(=NCc1ccccc1)C1=C(O)C(C(=O)OC)C(C)(C)CC1=O (centres undefined),64*,0.1,0.4,-5,93*,-1
Cc1nnsc1SCC(=O)O,-16,1.1,1.2,4,-7,-4
CC1=CC(C)(C)N(C(=O)C(C)N2C(=O)c3ccccc3C2=O)c2ccc(C)cc21 (centres undefined),7,0.2,0.9,-13,83*,8
O=C(c1ccccc1F)N(Cc1ccc(F)cc1)C1CCS(=O)(=O)C1 (centres undefined),15,0.2,0.9,3,83*,-6
C=CCN1CCN(C(c2ccccc2)c2nnnn2CCC(C)C)CC1 (centres undefined),-2,0.6,1,6,43,-5
CC1CC(Nc2ccccc2)c2ccccc2N1C(=O)c1cccnc1 (centres undefined),nt,nt,nt,-14,nt,18
COc1ccc(C(C)=O)cc1CN(C)C,-19,1.1,1.2,3,-10,-5
CC1(c2ccccc2)NC(=S)N2C1NC(=S)N2c1ccccc1 (centres undefined),33,0.3,0.7,-8,70*,7
c1ccc(CSc2nncn2-c2ccccn2)cc1,19,0.1,0.8,0,88*,1
COc1ccc(N(CC(=O)N2c3ccccc3CC2C)S(=O)(=O)c2c(C)nn(C)c2C)cc1 (centres undefined),77*,0.2,0.2,0,80*,-2
Cc1nc2nc(C)n(-c3ccccc3)c2s1,2,1,1,1,-1,-2
CCC(C)N(NC(C)=O)c1nc(Cl)nc(NC(C)C)n1 (centres undefined),2,1,1,-1,-5,2
COCCN1Cc2cccc(C(=O)Nc3c(C)cccc3C)c2C1=O,25,0.6,0.8,-15,42,16
OCC(CO)(CO)N=Cc1cc(Br)ccc1O,1,0.9,1,-2,6,2
Cc1nc(C(C)(C)O)n(-c2ccccc2)n1,4,0.9,1,5,10,-7
COc1ccc(CNC(=O)CSc2nc(-c3ccccc3)cc(-c3cccs3)c2C#N)cc1,69*,0.7,0.3,-13,28,9
CC(C)CC(=O)Nc1ccccc1-c1nnn(CC(=O)N2CCOCC2)n1,21,1,0.8,11,3,-9

# High-throughput results from PubChem.
